Test [1] is described as follows: Wnt pathway potentiators raising nuclear beta-catenin – imaging, WNT3A-conditioned medium, mouse C2C12, NPC library, primary screen (AID 1117326; in the data active = nuclear beta-catenin stimulation mostly above about 4.2%, no sharp cut-off; inactive = mostly below about 10%). The following applies: stronger effect = higher value.
The nature of test [2]: stimulators of insulin release from INS-1E, primary screen, cell-based, 5 mM glucose, NPC library (AID 1117329;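 active = compound raises insulin release from rat beta cells at 5 mM glucose, no numeric limit stated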). To be noted: rat INS-1E insulin secretion, at 10 µM, stronger effect = higher value.
A short description of test [3]: growth inhibition of GSK3B-pretreated HCT116 cells – cell-based, CellTiter-Glo, 0.2 to 20 µM (AID 1117336;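 active = compounds lowering colon cancer cell viability after pretreatment blocking the GSK3B kinase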). The following applies: HCT116 viability after GSK3B inhibitor, at 20 µM, stronger effect = higher value.
Test [4] in a line: inhibition of endothelial tube formation, primary screen, imaging, VEGF stimulated, CD31 staining, tube area, NPC library (AID 1117340;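 active = compound that reduces growth-factor-driven endothelial tube area in a mixed cell culture, no cutoff stated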). The following applies: VEGF-stimulated ADSC/ECFC co-culture, at 10 µM, stronger effect = higher value.
A short description of test [5]: GLP1 release stimulators, primary, NCI-H716, NPC library (AID 1117341;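 active = compound raises GLP1 secretion from the human gut endocrine cells, with no numeric limit stated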). To be noted: NCI-H716 cells, at 10 µM, stronger effect = higher value.
Test [6] can be described thus: HCT116 colon cancer cell growth inhibition, primary screen, CellTiter-Glo luminescence, NPC library (AID 1117342). The following applies: at 20 µM (top of the series). A general note: In ATP-based viability assays light output follows the ATP content of the culture.
A short description of test [7]: reduced SW480 viability measured with CellTiter-Glo, NPC library, primary (AID 1117343;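 active = compounds that lower viability of the colon cancer cells in the luminescence readout, with no numeric limit stated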). To be noted: CellTiter-Glo luminescence; at 20 µM (top of the series) unless noted.
Test [8] is described as follows: NPC library primary testing for decreased DLD-1 cell viability via CellTiter-Glo (AID 1117346;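 active = compounds that lower survival of DLD-1 colon cancer cells in the luminescence readout, no cutoff given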). To be noted: DLD-1 viability, CellTiter-Glo luminescence; at 20 µM (top of the series).
Test [9] deals with Aerobactin synthetase IucA (Klebsiella pneumoniae). Put plainly: inhibition of K. pneumoniae IucA enzyme – biochemical, Tocris library, absorbance (AID 1345561; call rule not given here;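 note: 100% = enzyme without compound and 0% = no enzyme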). The following applies: purified IucA enzyme assay, absorbance (OD) read-out; stronger effect = lower value;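 tested at 8 µM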.
Test [10] in a line: viability loss with induced miR-34 in A549 – imaging, A549 dox-inducible miR-34, nuclei and caspase counts, primary screen (AID 1347080;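 active = compounds whose cell count with miR-34 switched on is under 0.7 times the count with it off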). The following applies: A549 miR-34 inducible, Hoechst nuclei count, 48 h.
Test [11] can be described thus: galactose survival enhancers in mitochondrial complex I cybrids – cell-based, galactose medium, ATP luminescence, primary screen (AID 1645843;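 active = z-score of at least 1.8 in each of two replicates, scored against plate mean and spread of sample wells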;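 note: positive z means more ATP and so rescue of galactose-driven cybrid death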). To be noted: complex I mutant cybrid cells, 72 h, stronger effect = higher value.
Test [12] is described as follows: viability loss in pontine glioma line – cell-based, SU-DIPG-XVII, MIPE5.0, CellTiter-Glo, qHTS, dose response (AID 1347060; cut-off not given, nearly all actives have AC50 up to about 26 µM). The following applies: CellTiter-Glo ATP luminescence.
Test [13] is described as follows: viability loss in pontine glioma line – cell-based, SU-DIPG-XIII, MIPE4.0, CellTiter-Glo, qHTS, dose response (AID 1347061; cut-off not given, nearly all actives have AC50 up to about 37 µM;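 note: cells exposed to compound for 48 hours before readout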). To be noted: CellTiter-Glo ATP luminescence.
The nature of test [14]: growth inhibition of DIPG cells – cell-based, MIPE4.0 library, CellTiter-Glo luminescence, qHTS (AID 1347066; cut-off not given, nearly all actives have AC50 up to about 30 µM;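 note: cells exposed to compound for 48 hours before readout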). To be noted: SU-DIPG-VI viability, CellTiter-Glo ATP luminescence.
Test [15] can be described thus: growth inhibition of DIPG cells – cell-based, MIPE5.0 library, qHTS (AID 1347068; cut-off not given, nearly all actives have IC50 up to about 30 µM). To be noted: SU-DIPG-XXV viability. On the technique in general: qHTS replaces the single test concentration by a dilution series.
The mark [16] stands for this setting: stronger effect = lower value, cell number ratio, induced over uninduced.
Where [17] appears, read: measured here: relative caspase fold change +Dox/-Dox.
Where [18] appears, read: measured here: total cells with miR-34 induction, stronger effect = lower value.
Where [19] appears, read: measured here: total cells without miR-34 induction.

Records with an inconclusive call do not appear. Calls of active or inactive are those of the source.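 Rule for the calls, unless noted: active = compounds that lower survival of HCT116 colon cancer cells in the luminescence readout, no numeric limit stated; inactive = the rest.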

Consider `O=C1OC(OC(=O)c2cccnc2Nc2cccc(C(F)(F)F)c2)c2ccccc21` (centres undefined), for which the nuclear beta-catenin stimulation in test [1] (at 10 µM) is 21.1% (inactive); in test [1] (stimulation, at 2 µM) it was 11%. Also, in test [2], the insulin secretion stimulation was 2.7% (inactive). Further, in test [3], the viability decrease is 17.5% (inactive). Further, in [4], the tube area decrease is 72.7% (active). The GLP1 secretion stimulation in [5] is 1.3% (inactive). Moreover, the inhibition of viability in [6] is 10.2% (inactive). In addition, the viability decrease (inhibition) in test [7] was 115% (active); in test [8] it was 31.2% (inactive). In test [9], the remaining activity is 120% (inactive). Further, the values for the fold change in [10] (setting [16]) and in [10] (setting [17]) were 0.992 (inactive) and 1.33, respectively. Besides, the values for the cell count in [10] (setting [18]) and in test [10] (setting [19]) were 7990 and 8060, respectively. For the same compound, in test [11], the z-score is -0.625 (inactive).
In the case of `C=CCn1c(=O)n([C@@H]2O[C@H](CO)[C@@H](O)[C@H]2O)c2nc(N)[nH]c(=O)c21`, the nuclear beta-catenin stimulation in test [1] (at 10 µM) is 0.1% (inactive); in test [1] (stimulation, at 2 µM), 2.4%. In addition, the insulin secretion stimulation in test [2] is -0.5% (inactive). Moreover, in [3], the viability decrease was -3.9% (inactive). In [4], the tube area decrease is 12.2% (inactive). Moreover, in [5], the GLP1 secretion stimulation is 0.6% (inactive). For the same compound, the inhibition of viability in test [6] is 2.2% (inactive). For the same compound, the viability decrease (inhibition) in test [7] was -8.4% (inactive); in test [8] it was 1% (inactive). In addition, the remaining activity in test [9] is 101% (inactive). Also, the fold change in [10] (setting [16]) is 0.961 (inactive); in test [10] (setting [17]) it was 1.57. Also, the cell count in test [10] (setting [18]) amounted to 9010; in [10] (setting [19]), 9380. Moreover, the z-score in test [11] was 0.185 (inactive).
Regarding `Nc1ccn(C[C@@H](CO)OCP(=O)(O)O)c(=O)n1`, the nuclear beta-catenin stimulation in [1] (at 10 µM) was 1.2% (inactive); in test [1] (stimulation, at 2 µM), 0.4%. For the same compound, the insulin secretion stimulation in test [2] was 1.05% (inactive). In test [3], the viability decrease is 22.7% (inactive). For the same compound, the tube area decrease in test [4] was -2.6% (inactive). Besides, the GLP1 secretion stimulation in test [5] is 0.9% (inactive). In addition, the inhibition of viability in [6] was 14.9% (inactive). The viability decrease (inhibition) in test [7] was 109% (active); in test [8] it was 2.8% (inactive). Moreover, the outcome in test [12], in test [13], in test [14] and in test [15] was inactive.
In the case of `CCOC(=O)[C@H](CCc1ccccc1)N[C@H]1CS[C@H](c2cccs2)CN(CC(=O)O)C1=O`, the nuclear beta-catenin stimulation is 0.9% (inactive) in test [1] (at 10 µM) and -0.9% in test [1] (stimulation, at 2 µM). Further, the insulin secretion stimulation in test [2] is 2% (inactive). For the same compound, in test [3], the viability decrease was -8.8% (inactive). For the same compound, the tube area decrease in [4] is -13.9% (inactive). Moreover, the GLP1 secretion stimulation in test [5] was 4.1% (inactive). The inhibition of viability in test [6] was -4.6% (inactive). Further, the values for the viability decrease (inhibition) in [7] and in test [8] were -29% (inactive) and 2.5% (inactive), respectively. In addition, the result in [12], in test [14] and in test [15] was inactive. The AC50 in [13] was 14.8 µM (active).
As to `C[C@H]1C[C@H]2[C@@H]3CCC4=CC(=O)C=C[C@]4(C)[C@H]3C(=O)C[C@]2(C)[C@@]1(O)C(=O)CO`, the nuclear beta-catenin stimulation in [1] (at 10 µM) is 0.1% (inactive); in [1] (stimulation, at 2 µM), 1.2%. In addition, in [2], the insulin secretion stimulation is 1.5% (inactive). Moreover, the viability decrease in test [3] is 19% (inactive). Further, in test [4], the tube area decrease was -11% (inactive). Further, the GLP1 secretion stimulation in [5] is 0.7% (inactive). Further, the inhibition of viability in test [6] is -1.9% (inactive). The viability decrease (inhibition) was 0.2% (inactive) in [7] and 5.4% (inactive) in [8]. Besides, the outcome in [12], in test [13], in [14] and in test [15] was inactive.

In general, remaining activity refers to the signal under treatment as a percentage of the control signal. A word on the AC50: it is the midpoint of the concentration-response curve, whichever way the signal moves.

For the origin of these results see PubChem BioAssay.
